From PubChem BioAssay
15-hLO-2 inh: blocks human 15-lipoxygenase 2 activity; 110,000 compounds, 0.56% hits; purified 15hLO-2, xylenol orange hydroperoxide absorbance; Potency, µM (doses to about 57.1 µM), for inactives: at the highest dose activity change, negative = inhibition, most hits filed as inhibitors; also: potency is read from the fitted curve at half-maximal effect; % is scaled to controls: 0 for no effect and ±100 for the full control effect; nearly all actives have a fitted effect of over 60% in size
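Screening format was qHTS against 50 nM purified 15hLO-2 in Hepes pH 7.5 with detergent. Activity follows hydroperoxide formation from 45 uM arachidonic acid, measured as 573:405 nm absorbance ratio of the ferric-xylenol orange complex.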
15-hLO inh: blocks human 15-lipoxygenase activity; Potency, µM (titrated, usually from 57.1 µM), without a hit: top-dose activity change, negative = inhibition, most hits filed as inhibitors; AID 887; 74,000 compounds, 1.4% hits; P16050; purified 15hLO-1, xylenol orange hydroperoxide absorbance; also: potency is read from the fitted curve at half-maximal effect; % is scaled to controls: 0 for no effect and ±100 for the full control effect; nearly all actives have a fitted effect of over 55% in size
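Purified human 15hLO-1 (40 nM final) in 25 mM Hepes pH 7.5, 0.01% Triton X-100 was preincubated with compound 15 min at room temperature, then reacted 6 min with 50 uM arachidonic acid; hydroperoxide detected by Fe-XO, 573/405 nm absorbance ratio.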
BRCT inh green: blocks human BRCA1 BRCT binding to phosphopeptide, green readout. BRCA1 BRCT-phosphopeptide binding, green fluorescence polarization. Potency, µM (doses to about 76.9 µM), without a hit: top-dose activity change, negative = inhibition, actives largely listed as inhibitors. 75,000 compounds, 0.05% hits;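 also: potency is read from the fitted curve at half-maximal effect; plate controls were peptide without protein for full effect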
Target sequence (P38398 whole entry, looked up): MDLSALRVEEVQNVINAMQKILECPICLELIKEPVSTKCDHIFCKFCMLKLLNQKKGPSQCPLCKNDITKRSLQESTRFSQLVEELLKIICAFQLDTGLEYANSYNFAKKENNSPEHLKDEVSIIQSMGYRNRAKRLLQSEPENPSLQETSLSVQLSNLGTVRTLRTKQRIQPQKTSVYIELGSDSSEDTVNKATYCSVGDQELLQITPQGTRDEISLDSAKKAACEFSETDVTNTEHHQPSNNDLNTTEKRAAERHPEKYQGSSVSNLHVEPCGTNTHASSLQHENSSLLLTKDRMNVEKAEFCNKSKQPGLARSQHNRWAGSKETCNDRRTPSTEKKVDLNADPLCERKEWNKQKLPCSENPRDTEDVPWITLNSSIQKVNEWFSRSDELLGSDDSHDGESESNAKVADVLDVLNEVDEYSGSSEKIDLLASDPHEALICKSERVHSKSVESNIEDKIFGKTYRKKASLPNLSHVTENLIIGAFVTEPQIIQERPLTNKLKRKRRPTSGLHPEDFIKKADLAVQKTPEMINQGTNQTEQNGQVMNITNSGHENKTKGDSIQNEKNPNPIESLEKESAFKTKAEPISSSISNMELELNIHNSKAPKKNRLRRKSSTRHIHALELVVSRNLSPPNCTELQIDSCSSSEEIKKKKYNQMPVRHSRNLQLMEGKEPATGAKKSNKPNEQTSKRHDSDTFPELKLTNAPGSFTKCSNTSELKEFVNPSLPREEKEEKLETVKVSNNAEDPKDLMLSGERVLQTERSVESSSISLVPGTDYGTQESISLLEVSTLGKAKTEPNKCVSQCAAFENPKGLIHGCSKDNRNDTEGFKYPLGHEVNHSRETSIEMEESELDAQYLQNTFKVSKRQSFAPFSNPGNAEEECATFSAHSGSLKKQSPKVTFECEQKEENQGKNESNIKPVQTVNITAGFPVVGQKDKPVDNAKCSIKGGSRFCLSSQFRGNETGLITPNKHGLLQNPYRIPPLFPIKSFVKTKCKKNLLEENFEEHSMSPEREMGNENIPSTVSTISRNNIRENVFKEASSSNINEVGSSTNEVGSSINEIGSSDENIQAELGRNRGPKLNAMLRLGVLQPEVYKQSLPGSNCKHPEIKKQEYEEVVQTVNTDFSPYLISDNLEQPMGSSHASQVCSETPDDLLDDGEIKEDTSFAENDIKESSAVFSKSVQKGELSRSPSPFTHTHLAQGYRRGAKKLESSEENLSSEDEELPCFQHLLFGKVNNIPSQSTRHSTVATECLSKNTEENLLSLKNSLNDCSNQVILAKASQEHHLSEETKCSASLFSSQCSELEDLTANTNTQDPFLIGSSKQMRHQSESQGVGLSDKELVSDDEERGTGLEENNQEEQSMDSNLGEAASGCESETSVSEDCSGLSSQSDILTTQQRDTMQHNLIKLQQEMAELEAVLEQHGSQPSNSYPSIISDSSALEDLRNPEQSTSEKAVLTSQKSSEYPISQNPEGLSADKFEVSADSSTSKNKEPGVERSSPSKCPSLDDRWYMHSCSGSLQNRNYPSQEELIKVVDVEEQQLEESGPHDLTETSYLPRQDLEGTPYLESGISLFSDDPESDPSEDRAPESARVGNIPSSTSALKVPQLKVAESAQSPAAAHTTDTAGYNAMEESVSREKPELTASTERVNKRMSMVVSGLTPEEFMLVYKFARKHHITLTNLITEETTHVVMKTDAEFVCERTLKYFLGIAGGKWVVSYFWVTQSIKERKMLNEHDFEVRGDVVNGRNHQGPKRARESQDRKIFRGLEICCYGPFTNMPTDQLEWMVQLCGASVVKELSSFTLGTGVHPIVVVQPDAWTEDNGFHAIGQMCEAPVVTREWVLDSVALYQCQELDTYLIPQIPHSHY
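Fluorescence polarization: His-tagged BRCT (~35 kDa BRCA1 C-terminus, 250 nM) bound to 100 nM fluorescein-labeled phosphorylated 10-aa BACH1 peptide, pH 7.3 phosphate buffer with DTT and Tween 20. Compounds incubated 12 min at room temperature; inhibition read as lowered polarization.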
Pol III holo inh: inhibitors of bacterial DNA polymerase III holoenzyme; 71,000 compounds, 0.25% hits; Potency, µM (series often up to 57.1 µM), without a hit: at the top dose activity change, negative = inhibition; AID 603; reconstituted DNA polymerase III holoenzyme replication, biochemical; also: potency is read from the fitted curve at half-maximal effect; % is scaled to controls: 0 for no effect and ±100 for the full control effect
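Reconstituted *E. coli* holoenzyme (0.35 nM Pol III, 1 nM beta, 154 nM SSB, 2 nM primase) was preincubated with compound for 15 min at RT. Synthesis on 1.4 nM ssM13Gori ran 35 min, then was stopped with PicoGreen/EDTA and read as dsDNA fluorescence.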
BRCT inh red: inhibitors of human BRCA1 BRCT-phosphoprotein interaction (red fluorophore); P38398; BRCT-phosphopeptide binding, red fluorescence polarization; Potency, µM (highest dose often 76.9 µM), for the others: at the top dose activity change, negative = inhibition, hits mostly inhibitors; 75,000 compounds, 0.03% hits; AID 892; also: % is scaled to controls: 0 for no effect and ±100 for the full control effect
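Fluorescence polarization: 100 nM His-tagged BRCA1 BRCT with 100 nM TAMRA-labelled phospho-BACH1 decapeptide, phosphate buffer pH 7.3 with 150 mM NaCl, DTT, 0.01% Tween 20; 12 min RT. Binding inhibition seen as FP decrease.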
YjeE inh: inhibitors of E. coli YjeE (TsaE); P0AF67; purified YjeE enzyme, qHTS inhibition assay; Potency, µM; 71,000 compounds, 0.05% hits; AID 605
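Fluorescence polarization of a BODIPY Texas Red–ADP probe (2 uM) bound to purified YjeE (10 uM) was read after 15 min room-temperature incubation with compounds. Loss of polarization marks inhibitors; ADP serves as titrated control.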
The depositor's hits bear a star; i = inactive; ? = inconclusive; · = no result given; ! = a repeat was not active; [ ] = another dose, or the depositor's remark. Only a selection was taken, and hits are over-represented in it overall. Calls follow the shape of the dose curve; as a rule, active = well fitted curve in the direction sought with a large enough effect; inconclusive = small, poorly fitted or top-dose-only effect, or another doubt; inactive = no such curve, though single readings can be large; an effect the other way counts as inactive or inconclusive.

SMILES	15-hLO-2 inh	15-hLO inh	BRCT inh green	Pol III holo inh	BRCT inh red	YjeE inh
COc1ccc(-c2nn3c(-c4ccco4)nnc3s2)cc1OC	-6%	-14%	7%	-9%	-10%	i
O=C(O)/C=C/c1ccc(/C=C/C(=O)O)cc1	-4%	-7%	-2%	-2%	-1%	i
Oc1ccc(-c2csc(-c3ccccc3)n2)cc1O	4µM*	·	·	·	·	·
CCc1ccccc1N1CSC2=C(C#N)C(c3cc(OC)c(OC)cc3OC)CC(=O)N2C1 (stereo not drawn)	10µM*	?	1%	1%	1%	i
O[C@@H](COc1cccc2ccccc12)CN1CCOCC1	-4%[11.4 µM]	3%[11.4 µM]	-1%[15.4 µM]	-10%[11.4 µM]	1%[15.4 µM]	i
N#CC1=C(N)C2=C(N3CCCCC3)CCCC2C1(C#N)C#N (stereo not drawn)	?	13µM*	-5%	-21%	-8%	i
O=c1c(O)c(-c2ccc(O)cc2)oc2cc(O)ccc12	-29%	-11%[25.6 µM]	-4%	-7%	0%	i
CSCSC1=C(C#N)C(c2ccccc2Cl)C(C(C)=O)=C(C)N1 (stereo not drawn)	-14%	25µM*	-2%	-1%	0%	i
COc1ccc(CNc2ncnc3ccc(-c4ccccc4CN(C)C)cc23)c(OC)c1	56%	2%	1%	-3%	2%	i
CC[C@]1(O)C[C@H]2CN(CCc3c([nH]c4ccccc34)[C@](C(=O)OC)(c3cc4c(cc3OC)N(C)[C@@H]3[C@](O)(C(=O)OC)[C@H](OC(C)=O)[C@]5(CC)C=CCN6CC[C@]43[C@@H]65)C2)C1	36%	?	-3%	-8%	1%	i
COCCNc1ccnc(-c2ccccc2C)n1	?	13µM*	-1%	-9%	0%	i
CCCc1cc2c(c(=O)o1)C(O)C1OC1C2=O (stereo not drawn)	·	?	-2%[15.4 µM]	·	2%[15.4 µM]	·
CC1=CC2=C(OC1N(C)C)c1cccc3cccc(c13)C2=O (stereo not drawn)	-14%	7.9µM*	-9%	?	-2%	i
Cc1ccc(C2C(C#N)=C(N)SC(N)=C2C#N)c(C)c1	13µM*	?	58%	6%	2%	i
C=CC(=O)OCCOCCOC(=O)C=C	-5%	-3%	-1%	-4%	0%	i
O=C(Nc1nnc(COc2ccc(F)cc2)s1)c1cccs1	-2%	9%	-2%	-3%	0%	i
Cc1cc(NO)nc(-c2ccc(Br)cc2)n1	?	16µM*	-2%	-4%	1%	i
Nc1ncnc2nc[nH]c12.Nc1ncnc2nc[nH]c12.[Cl][Pt]([Cl])([Cl])[Cl]	·	·	·	2.5µM*	·	i
COc1ccc(-c2coc3cc(O)ccc3c2=O)c(O)c1O	-4%	13µM*	-2%[3.08 µM]	·	-5%	·
O=C(Nc1nnc(COc2ccc(Cl)cc2)s1)C1CCCO1 (stereo not drawn)	-11%	7.9µM*	1%	-3%	-2%	i
COc1ccc(OC)c(C2CC(=O)N3CN(c4ccccc4F)CSC3=C2C#N)c1 (stereo not drawn)	32µM*	?	-1%	-6%	-2%	i
O=C(NC1=NCCS1)c1ccc2c(c1)C(=O)N(Cc1ccco1)C2=O	5%	1%	-2%	-6%	1%	i
CC1=C(/C=C/C(C)=C/C=C/C(C)=C/C=C/C=C(C)/C=C/C=C(C)/C=C/C(=O)[C@]2(C)CC(O)CC2(C)C)C(C)(C)CC(O)C1 (stereo partly drawn)	24%	3.2µM*	0%[3.08 µM]	·	0%	·
C[N+](C)(C)/N=C\c1ccc(O)c(O)c1	-2%[11.4 µM]	-5%[11.4 µM]	-1%[15.4 µM]	-1%[11.4 µM]	-1%[15.4 µM]	i
CC(C)=N[C@H](C(=O)O)C(C)(C)S	-8%[11.4 µM]	-4%[11.4 µM]	-2%[15.4 µM]	10%[11.4 µM]	1%[15.4 µM]	i
SMILES	15-hLO-2 inh	15-hLO inh	BRCT inh green	Pol III holo inh	BRCT inh red	YjeE inh
CCOC(=O)Cn1c(CN2CC(C)OC(C)C2)nc2c1c(=O)n(C)c(=O)n2C (stereo not drawn)	·	7.9µM*	-2%	-14%	-4%	i
CC(C)(C)OC(=O)C1=NOC2(C=CC(=O)C=C2)C1	·	-11%[11.4 µM]	0%[15.4 µM]	·	1%[15.4 µM]	·
Cc1ccccc1Nc1nc(CSc2nnc(-c3ccoc3C)n2C)cs1	-5%	13µM*	1%	-7%	-3%	i
COc1cc(/C=N/N(C)c2ccccc2)cc(Cl)c1O	10µM*	·	·	·	·	·
NC(N)=N/N=C\c1ccc(O)c(C(=O)O)c1	0%[11.4 µM]	2%[11.4 µM]	-1%[15.4 µM]	-12%[11.4 µM]	1%[15.4 µM]	i
Cc1ccc(C)c(NS(=O)(=O)c2cc(C(=O)O)ccc2Cl)c1	·	-5%	-1%	·	-1%	·
COc1ccc(N(C(=O)C(C)C)S(=O)(=O)c2cccs2)cc1	-2%	·	·	·	·	·
COc1ccc(CNc2cc(-c3ccccc3OC)ncn2)c(OC)c1	-13%	25µM*	-2%	2%	0%	i
O=C1C=CC2=C3c4cc(O)c(O)cc4C[C@]3(O)COC2=C1	-23%	-24%	-1%[3.08 µM]	·	-10%	·
OCC1OC(O)C(O)C(O)C1O (stereo not drawn)	-5%[0.0915 µM]	·	·	·	·	·
COc1cccc(C(=O)N2CCN(C(=O)c3cccc(F)c3)CC2)c1	·	7%	-1%	-4%	-1%	i
CC(=O)N1CCN(c2ccc(NCc3ccc(F)cc3)cc2)CC1	25µM*	10µM*	-3%	2%	1%	i
CC(C)c1ccc2c(c1)CC[C@@H]1[C@@](C)(CN)CCC[C@@]21C	·	·	·	1%	·	i
COc1ccc(C2=Nc3cccc4cccc(c34)N2)cc1	53%	·	·	·	·	·
CCOC(=O)Nc1ccc2c(c1)Nc1ccccc1S2	13µM*	32µM*	-2%	5%	0%	i
Oc1ccc(N=Cc2ccc(O)c(O)c2)cc1	·	13µM*	-2%	-25%	-1%	?
COc1ccc(-c2c3c([nH]c(=S)c2C#N)CCC3)cc1	1%[2.29 µM]	·	·	·	·	·
COc1cc(C)ccc1OCCOc1cc(C)ccc1Cl	16µM*	·	·	·	·	·
C/C(=C\COc1cc(=O)[nH]c2ccccc12)CC[C@@H](O)C(C)(C)O	·	·	·	-3%	·	i
Cc1ccc([C@@]2(C)CC/C(=N/N=C3\CC[C@](C)(c4ccc(C)c(C)c4)c4cc(C)c(C)cc43)c3cc(C)c(C)cc32)cc1C	-6%[11.4 µM]	11%[11.4 µM]	0%[15.4 µM]	5%[11.4 µM]	-1%[15.4 µM]	i
CNC(=O)c1ccc(-c2sc3nc(N4CCOCC4)c4c(c3c2N)CCCC4)o1	?	?	-3%	-7%[11.4 µM]	-5%	i
O=C(O)C(=Cc1ccc(-c2ccccc2)cc1)C(=O)O	-2%[11.4 µM]	-8%[11.4 µM]	0%[15.4 µM]	-8%[11.4 µM]	-1%[15.4 µM]	i
OCCN(CCO)c1nc(N2CCCCC2)c2nc(N(CCO)CCO)nc(N3CCCCC3)c2n1	20µM*!	-11%	40µM*	31%	-3%	i
